# High-throughput results (PubChem BioAssay)
# JMJD2A Tudor: blocks the human JMJD2A Tudor domain; O75164; AlphaScreen JMJD2A-Tudor / H3K4me3 peptide binding; Potency, µM (highest dose often 114 µM), inactives show top-dose activity change, negative = inhibition, most hits filed as inhibitors; 390,000 compounds, 4.4% hits; AID 504339; note: potency is the fitted concentration of half-maximal effect; % is set by controls: 0 for no effect and ±100 for the full control effect; nearly all actives have a fitted effect of over 50% in size
# CtBP-E1A blk: CtBP/E1A binding inhibition. activity change, % (test concentration not listed). 340,000 compounds, 0.49% hits. AlphaScreen GST-E1A/His-CtBP binding, 1536-well; hits give low values; in the data active = activity change below about -65%; inconclusive = mostly about -30% to -63%; note: % is set by controls: 0 for no effect and ±100 for the full control effect
#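 Homogeneous bead-based format: GST-tagged E1A captured on glutathione donor beads, His-tagged CtBP on nickel acceptor beads; compounds precede bead addition by 2 h at 37 °C.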
# HP1b binding inh: HP1-beta chromodomain-methylated histone interaction inhibition; P83916; AlphaScreen HP1-beta / biotin-H3K9me3 peptide binding; Potency, µM (highest dose often 114 µM), inactives show top-dose activity change, negative = inhibition, most hits filed as inhibitors; 390,000 compounds, 0.56% hits; note: potency is the fitted concentration of half-maximal effect; nearly all actives have a fitted effect of over 70% in size
#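 HP1-beta protein (50 nM final) preincubated 30 min at room temperature with biotinylated H3(1-18)K9me3 peptide (50 nM) in PBS pH 7.4, 0.01% Tween-20, then compound added for 30 min. AlphaScreen streptavidin donor/nickel chelate acceptor beads (10 ug/mL final), 30 min dark, luminescence read.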
# Six1-Eya2 inh: Six1/Eya2 interaction inhibition. Q15475+O00167. activity change, % (no concentration beside the values). 360,000 compounds, 0.56% hits. AID 651725. AlphaScreen GST-Six1/His-Eya2 binding, biochemical; hits give low values; in the data active = activity change below about -65%; inconclusive = mostly about -30% to -63%; note: % is set by controls: 0 for no effect and ±100 for the full control effect
# Target sequence (O00167 whole entry, looked up): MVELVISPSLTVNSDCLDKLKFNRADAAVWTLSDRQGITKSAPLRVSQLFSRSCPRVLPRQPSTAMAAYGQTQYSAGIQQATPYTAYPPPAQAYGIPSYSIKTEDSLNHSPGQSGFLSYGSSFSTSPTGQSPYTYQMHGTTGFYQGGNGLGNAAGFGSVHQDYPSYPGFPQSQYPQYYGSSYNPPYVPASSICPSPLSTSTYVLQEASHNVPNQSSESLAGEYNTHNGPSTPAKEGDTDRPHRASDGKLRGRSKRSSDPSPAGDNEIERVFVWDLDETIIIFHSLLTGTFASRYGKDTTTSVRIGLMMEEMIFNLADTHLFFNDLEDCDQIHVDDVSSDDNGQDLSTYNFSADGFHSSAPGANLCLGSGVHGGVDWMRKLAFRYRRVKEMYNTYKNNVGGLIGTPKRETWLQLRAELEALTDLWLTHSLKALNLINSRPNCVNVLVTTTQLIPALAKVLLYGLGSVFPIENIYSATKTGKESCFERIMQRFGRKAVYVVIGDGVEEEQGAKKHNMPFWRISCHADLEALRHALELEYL
# Target sequence (Q15475 whole entry, looked up): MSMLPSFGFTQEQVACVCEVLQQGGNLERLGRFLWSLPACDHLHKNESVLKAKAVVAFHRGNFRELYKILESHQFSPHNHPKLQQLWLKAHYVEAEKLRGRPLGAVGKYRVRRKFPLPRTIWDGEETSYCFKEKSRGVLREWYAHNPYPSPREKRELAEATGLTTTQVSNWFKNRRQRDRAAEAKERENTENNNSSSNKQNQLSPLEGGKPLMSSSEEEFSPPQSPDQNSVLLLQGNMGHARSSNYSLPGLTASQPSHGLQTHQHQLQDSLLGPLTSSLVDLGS
#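 Compounds are tested against tagged Six1 and Eya2 proteins bridged by glutathione donor and nickel acceptor beads; after a one-hour incubation at 37 °C without light, AlphaScreen emission is recorded.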
# G9a block: blocks human histone lysine methyltransferase G9a. G9a H3K9 monomethylation, AlphaScreen, 2 h. Potency, µM (doses to about 102 µM), for the others: at the highest dose activity, negative = inhibition, hits mostly inhibitors. 350,000 compounds, 8.8% hits. AID 504332; note: potency is the fitted concentration of half-maximal effect; % is set by controls: 0 for no effect and ±100 for the full control effect; nearly all actives have a fitted effect of over 75% in size
#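 Quantitative HTS format: methyltransferase activity on a biotin-tagged H3K9 peptide is measured by AlphaScreen, using a rabbit anti-monomethyl-H3K9 antibody with streptavidin donor and anti-IgG acceptor beads. Final levels are 20 nM enzyme, 500 nM peptide, 20 uM SAM; 2 h RT.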
# BAZ2B inh: BAZ2B (human) inhibition. 360,000 compounds, 4.4% hits. Potency, µM (doses to about 114 µM), without a hit: top-dose activity change, negative = inhibition, usual class: inhibitors. Q9UIF8. AlphaScreen BAZ2B-H3K14Ac peptide displacement. AID 504333; note: potency is the fitted concentration of half-maximal effect; % is set by controls: 0 for no effect and ±100 for the full control effect; nearly all actives have a fitted effect of over 60% in size
#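 AlphaScreen displacement of biotin-H3(5-23)K14Ac peptide (50 nM final) from BAZ2B (50 nM final) in PBS pH 7.4, 0.01% Tween-20; complex preformed 30 min RT, then compounds (top 110 uM) 30 min RT, beads 20 min dark.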
# Starred values were filed as active, the others as inactive; ? = inconclusive; · = no result given; ! = a repeat was not active; [ ] = dose if it differs, or a comment. This is a sample that favours compounds with a hit; in the whole collection about 10% have one here. Unless noted, calls come from the whole dose curve; as a rule, active = well fitted inhibition curve with a large enough effect; inconclusive = small, poorly fitted or top-dose-only effect; inactive = no such curve, though single readings can be large or run the other way.
SMILES,JMJD2A Tudor,CtBP-E1A blk,HP1b binding inh,Six1-Eya2 inh,G9a block,BAZ2B inh
O=c1/c(=C\c2ccc(O)cc2)sc2n1C(c1ccccc1)C(c1ccccc1)=NN=2 (stereo not drawn),-30.1%,-14.6,-5.8%,-23.1,44.7µM*,-30.8%[57.1 µM]
Cc1ccc(CNC(=O)CCc2nc3cccnc3n2Cc2ccccc2)cc1,-5.3%,·,44.3%,·,-2.9%[59 µM],-25.3%
c1ccc(Nc2cccc(Nc3ccccc3)c2)cc1,31.6µM*,-6.0,39.8µM*,-29.3,15.8µM*,12.6µM*
Cc1cc(C)cc(NC(=O)CSc2nc3nc(C)cc(C)n3n2)c1,1.4%,-5.4,17.8%,-15.5,-6.9%[12.7 µM],-3.2%
O=S1(=O)N[C@H](Cc2ccccc2)COc2cc(N3CCC[C@@H]3CO)ccc21,·,-19.7,·,5.7,·,·
CC(CCc1ccccc1)NC(=O)c1ccc(-n2cncn2)c([N+](=O)[O-])c1 (stereo not drawn),-8.9%,4.3,25.5%,-6.3,-6.7%[2.33 µM],0.4%
COCCn1c(SCC(=O)Nc2cccc(C)c2C)nc2c(oc3ccccc32)c1=O,-4.7%,·,39.7%,·,13.2%[59 µM],-1.8%
CC(=O)c1cccc(CN2CCC(CO)(CCCc3ccccc3)CC2)c1,-13.4%,·,40.0%,0.9,·,-2.3%
COc1ccc(NC2CCCN(C(=O)c3cc4ncccn4n3)C2)cc1 (stereo not drawn),-20.0%,12.6,-3.1%,-0.3,35.5µM*,-12.8%
Cc1sc(NC(=O)CCl)c(C(=O)c2ccccc2)c1C,20µM*,-12.9,?,-18.2,?,?
CCOc1ccc(S(=O)(=O)N2CCCCC2)cc1NC(=O)C1CSC2(C)CCC(=O)N12 (stereo not drawn),-10.9%,5.6,11.5%,-9.5,39.8µM*,-2.2%
COc1cc(CN2CCC(C(=O)N3CCN(c4ccccc4F)CC3)CC2)cc(OC)c1OC,2.51µM*,-3.0,?,-0.9,25.1µM*,50.1µM*
CC1(C)CC(NC(=S)Nc2ccc(S(N)(=O)=O)cc2)CC(C)(C)N1,-1.4%,-7.9,26.7%,-3.1,50.1µM*,-7.1%
O=C(C1=C[C@@H](c2ccc(C(F)(F)F)cc2)C[C@@H](OCc2ccc(CO)cc2)O1)N1CCN(Cc2ccccc2)CC1,-31.4%,-2.7,24.9%,-14.8,?,-33.6%
Cc1ccc(-n2nc3c(N4CCC(C(=O)NCc5ccc(C)o5)CC4)nnc(C)c3c2C)cc1,44.7µM*,-20.3,41.8%,-10.4,?,50.1µM*
COc1ccc(NC(=S)Nc2cccc3cnccc23)cc1,-32.9%,0.0,-18.8%,-3.4,25.1µM*,-36.7%
Cc1cc2ncn(C(=O)c3ccc(F)cc3)c2cc1C,-12.6%,-2.3,27.0%,0.9,-8.9%,9.1%
N/C(COc1ccc(C(=O)O)cc1)=N\O,21.0%,1.5,45.7%,2.2,50.1µM*,?
C[C@H](O)[C@@H]1C(=O)N2C(C(=O)O)=C(SCCN=CN)C[C@@H]12,·,·,·,·,31.5%[21.5 µM],·
O=C(CNCC1CCCO1)N1CCN(S(=O)(=O)c2ccc3ccccc3c2)CC1 (stereo not drawn),7.94µM*,0.2,-34.6%,-2.0,?,56.2µM*
COc1ccc(-c2nnc3ccc(SC)nn23)cc1,-7.6%,-4.8,29.9%,-7.9,-0.7%,4.2%
Nc1ccc(OCc2ccccc2)cc1[N+](=O)[O-],39.8µM*,?,?,?,·,·
O=C(Cc1c[nH]c2ccccc12)N1CCN(S(=O)(=O)c2ccc(Cl)cc2)CC1,-26.5%,-1.3,-5.1%,0.6,14.1µM*,-7.9%
COc1ccc(CCNC(=O)CCc2c(C)c3cc4c(C)c(C)oc4cc3oc2=O)cc1,-8.5%,·,2.9%,·,-1.9%[59 µM],-4.8%
Cc1[nH]c2ccc(F)cc2c1CCN(Cc1ccncc1)C(=S)Nc1ccccc1,?,3.5,-8.3%,-14.5,?,·
SMILES,JMJD2A Tudor,CtBP-E1A blk,HP1b binding inh,Six1-Eya2 inh,G9a block,BAZ2B inh
O=C(CN1CCN(c2ncccn2)CC1)NCc1ccc2c(c1)OCO2,-6.0%,-1.7,26.4%,-6.6,7.6%,-18.2%
CCN1C(=O)[C@H]2[C@@H](c3ccc(C(F)(F)F)cc3)N[C@]3(CCCN(Cc4ccco4)C3=O)[C@H]2C1=O,·,6.6,·,14.0,·,·
CC(=O)Nc1ccc(NC(=O)c2nccnc2C(=O)O)cn1,-9.1%,·,11.1%,4.7,20.5%,50.1µM*
Cc1ccccc1NC(=O)CSc1[nH]c(=O)cc(C)c1C#N,-16.3%,-1.8,36.9%,0.2,14.1µM*,4.9%
COc1ccccc1C(=O)COC(=O)c1cc(=O)[nH]c2ccccc12,-7.5%,4.7,32.7%,-6.4,?,3.3%
OCCN(Cc1ccccc1)Cc1ccccc1F,1.78µM*,-6.4,44.7µM*,-9.3,2.51µM*,25.1µM*
CN1CCCC[C@@H]1CCN1c2ccccc2Sc2ccc(S(C)=O)cc21 (stereo partly drawn),·,·,·,·,7.94µM*!,·
CC1CCCCC1NC(=O)c1ccc(CSc2nc3ccncc3[nH]2)cc1 (stereo not drawn),-19.9%,1.9,33.3%,-1.4,?,0.4%
CN1CCN(CCCCOc2ccc(F)cc2)CC1,14.2%[57.1 µM],4.2,42.9%,0.0,-31.3%,-1.6%
c1cn(-c2ccc(-c3ccnc4ncnn34)cc2)cn1,-16.8%,0.5,23.3%,7.6,19.4%[59 µM],-12.7%
CCc1nn2c(=O)c(S(=O)(=O)Nc3ccc(Br)cc3F)c(C)nc2s1,0.7%,·,25.6%,·,-5.1%[59 µM],-1.6%
COCCCNc1nc(NCc2ccc(C)cc2)c2cnn(C)c2n1,-19.2%,·,22.6%,·,2.5%[12.7 µM],-20.2%
CCNC(=S)NS(=O)(=O)c1ccccc1,39.8µM*,6.0,-31.1%,4.5,28.2µM*,?
N#CC(C#N)=NNc1ccc(S(=O)(=O)N2CCCCC2)cc1,39.8µM*,9.5,-35.3%,-18.2,10µM*,?
Cc1ccc(NC(=S)/C(=C(\[O-])c2ccc(Cl)s2)[n+]2cccc(CO)c2)cc1C,50.1µM*,-10.8,?,-10.9,44.7µM*,12.4%
Cc1ccccc1NC(=O)c1ccc(Nc2c([N+](=O)[O-])cc([N+](=O)[O-])c3ccccc23)cc1,?,?,?,?,7.94µM*,?
Cc1cccc(-n2c(C)cc(/C=C3/C(=N)N4C(c5ccccc5)=CSC4=NC3=O)c2C)c1,-26.4%,2.4,8.4%,13.5,-5.9%[59 µM],1.8%
